Test results as given in PubChem BioAssay (NCI).
The panel holds about 79,000 compounds, 15% with a hit somewhere; the sample as a whole holds those more often. A number with no mark means an inactive call. Calls of active or inactive are those of the source. Rule as the data show it: active = growth inhibition above about 70%; inactive = the rest.

Experiments:
[1] = NCI Yeast Anticancer Drug Screen. Data for the rad50 strain (AID 155);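 also: 0% = growth of vehicle-only cultures of the same strain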; conditions: S. cerevisiae rad50 strain growth inhibition, stronger effect = higher value
In short: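 Growth of the mutant yeast was measured after compound exposure and referenced to vehicle-treated cultures.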

[2] = NCI Yeast Anticancer Drug Screen. Data for the mec2-1 strain (AID 157); conditions: S. cerevisiae mec2-1 strain, stronger effect = higher value
In short: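 Mutant yeast (mec2-1) grown with compound; growth inhibition relative to vehicle control reported.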

[3] = NCI Yeast Anticancer Drug Screen. Data for the sgs1 mgt1 strain (AID 161);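 also: 0% = growth of cultures given vehicle only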; conditions: S. cerevisiae sgs1 mgt1 strain, stronger effect = higher value
In short: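 Percent growth inhibition was derived by comparing compound-exposed mutant yeast with vehicle-exposed cultures. The strain carries alterations in DNA damage repair.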

[4] = NCI Yeast Anticancer Drug Screen. Data for the cln2 rad14 strain (AID 165);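 also: 0% = growth equal to vehicle treated cultures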; conditions: S. cerevisiae cln2 rad14 strain, stronger effect = higher value
In short: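 Readout is yeast growth inhibition versus vehicle-treated controls, using a strain with cln2 and rad14 alterations exposed to compound.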

[5] = NCI Yeast Anticancer Drug Screen. Data for the bub3 strain (AID 167); conditions: S. cerevisiae bub3 mutant strain, stronger effect = higher value
In short: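 Whole-cell yeast assay. The mutant strain was incubated with compounds, and growth inhibition was determined by comparison with vehicle-treated cells.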

[6] = NCI Yeast Anticancer Drug Screen. Data for the mlh1 rad18 strain (AID 175); conditions: S. cerevisiae mlh1 rad18 strain growth inhibition, stronger effect = higher value
In short: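 Genetically defined yeast (DNA repair-deficient) exposed to compounds; growth inhibition determined relative to vehicle.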

[7] = at 5.0 µM (retest, dose inferred, filed as 0.5)
[8] = at 50.0 µM (retest, dose inferred, filed as 5.0)

SMILES	growth inhibition [1, 7]	growth inhibition [1, 8]	growth inhibition ([1]; at 50.0 µM)	growth inhibition [2, 7]	growth inhibition [2, 8]	growth inhibition ([2]; at 50.0 µM)	growth inhibition [3, 7]	growth inhibition [3, 8]	growth inhibition ([3]; at 50.0 µM)	growth inhibition [4, 7]	growth inhibition [4, 8]	growth inhibition ([4]; at 50.0 µM)	growth inhibition [5, 7]	growth inhibition [5, 8]	growth inhibition ([5]; at 50.0 µM)	growth inhibition [6, 7]	growth inhibition [6, 8]	growth inhibition ([6]; at 50.0 µM)
CN(C)Cc1ccc(C(C)(C)C)cc1-c1cc(C(C)(C)C)ccc1CN(C)C	7%	3%	1.6%	7%	-4%	1.8%	-10%	2%	-32.4%	26%	-17%	-40.5%	-27%	-16%	-30.8%	-6%	-9%	11.9%
CS(C)=O.[Cl-].[Cl-].[NH-]CC(O)CN(Cc1ccccc1)CC(O)CN.[Pt] (configuration not stated)	-15%	4%	31.9%	18%	20%	1%	2%	18%	17.7%	39%	14%	-6.25%	-19%	-11%	-5.7%	-13%	-4%	7.75%
CCC(c1ccc(OC)cc1)C(O)(CC)c1ccc(OC)cc1 (configuration not stated)	-4%	98% (active)	99% (active)	-7%	99% (active)	98.8% (active)	-11%	98% (active)	98.4% (active)	-10%	99% (active)	98% (active)	11%	99% (active)	98.9% (active)	-3%	98% (active)	98.6% (active)
Cc1c(C)c(C)c(C(=O)c2ccccc2C(=O)NCCSC(C)(C)C)c(C)c1C	42%	49%	82.6% (active)	45%	60%	67.6%	-15%	-31%	83.3% (active)	53%	41%	76.6% (active)	44%	33%	82.4% (active)	47%	55%	84.3% (active)
CC1CC(N)=NC1C(=O)NCCC#N (configuration not stated)	20%	8%	10.9%	27%	8%	3.25%	38%	17%	64.1%	14%	2%	72% (active)	25%	-12%	62.6%	30%	11%	66.7%
COc1ccc(-c2c(CO)cc(OC)c(OC)c2OC)c(CO)c1	-1%	6%	93.5% (active)	-9%	21%	98.8% (active)	-5%	22%	64.5%	-2%	10%	98% (active)	1%	43%	98.7% (active)	13%	41%	99% (active)
CC(CC(C)[C@H]1CCC2[C@H]3C(CC(=O)[C@@]21C)[C@@]1(C)CCC(O)C[C@H]1C[C@@H]3O)C(=O)O (some centres not stated)	-1%	99% (active)	98.3% (active)	1%	99% (active)	98.5% (active)	-1%	98% (active)	98.8% (active)	-4%	99% (active)	96.8% (active)	-4%	98% (active)	99% (active)	10%	99% (active)	98.2% (active)
CCOC(=O)C[P+](c1ccc(C)cc1)(c1ccc(C)cc1)c1ccc(C)cc1	39%	96% (active)	96.7% (active)	17%	94% (active)	95.6% (active)	11%	82% (active)	95.8% (active)	2%	82% (active)	89.2% (active)	21%	88% (active)	91% (active)	6%	93% (active)	93.5% (active)
COc1ccc(NCCN(C)C)c2c(=O)c3ccccc3sc12	13%	53%	90.4% (active)	1%	45%	37.4%	-1%	39%	41.6%	-3%	16%	-1.05%	-7%	0%	50.2%	-3%	43%	69.4%
Oc1cccc2ccc(SSc3ccc4cccc(O)c4n3)nc12	99% (active)	95% (active)	92.2% (active)	100% (active)	95% (active)	95.7% (active)	94% (active)	95% (active)	93% (active)	85% (active)	87% (active)	74.8% (active)	96% (active)	95% (active)	90.5% (active)	93% (active)	93% (active)	93.3% (active)
CN(C)c1ccc(/C=C/c2nc3ccccc3s2)cc1	8%	79% (active)	3.1%	14%	60%	23.6%	-3%	91% (active)	4.3%	-3%	14%	36.4%	-3%	1%	-2.45%	30%	91% (active)	83.3% (active)
CC1=C(\C=C/C(C)=N/N=C(C)\C=C\C2=C(C)CCCC2(C)C)C(C)(C)CCC1	3%	31%	70.8% (active)	9%	52%	28.7%	27%	51%	71% (active)	3%	7%	28.2%	-2%	4%	23.7%	24%	49%	44.2%
C=CC1(NC(=O)c2ccccc2)CCC(C(C)(C)C)CC1 (configuration not stated)	-10%	96% (active)	48.9%	-5%	89% (active)	-0.2%	-5%	94% (active)	43.6%	5%	86% (active)	10.6%	2%	95% (active)	49.9%	-7%	93% (active)	40.4%
O=C(O)c1ccc(Br)cc1C(=O)c1ccccc1	-18%	-15%	1.15%	-19%	10%	9.45%	-2%	1%	-3.3%	31%	-38%	11.8%	8%	-18%	6.35%	-11%	6%	-20.4%
CC(=O)Oc1cccc2c1C(=O)C(Br)(Br)CCC2	91% (active)	99% (active)	92.1% (active)	100% (active)	99% (active)	87% (active)	92% (active)	99% (active)	88.5% (active)	52%	99% (active)	89.4% (active)	99% (active)	99% (active)	90% (active)	99% (active)	99% (active)	93.2% (active)
CC(C)[C@@H]1CC[C@@H](C)C[C@H]1OC(=O)NN	-8%	72% (active)	89.5% (active)	-30%	53%	90.3% (active)	-8%	70% (active)	91.2% (active)	1%	-2%	59.6%	6%	84% (active)	80.5% (active)	-6%	68%	95.3% (active)
CCCCCCCCCCCCCCCCCC[n+]1ccc(C(C)CC)cc1 (configuration not stated)	1%	96% (active)	99.3% (active)	12%	98% (active)	99.6% (active)	18%	97% (active)	99.2% (active)	16%	87% (active)	99.1% (active)	29%	96% (active)	99.2% (active)	6%	97% (active)	99.2% (active)
CCOC(=O)/N=C(\N)SCc1ccccc1	21%	3%	10.9%	-4%	-6%	1.05%	13%	-8%	-12.8%	-7%	-8%	-6.25%	0%	-7%	49.5%	-3%	-2%	-5.95%
O=C1C(c2ccc([N+](=O)[O-])cc2)=C(Cl)C(=O)c2c(O)cccc21	-30%	-22%	71.2% (active)	-3%	-9%	45.1%	0%	-19%	27.8%	8%	0%	1%	3%	-37%	69.2%	-14%	0%	45.4%
